# Reference: PubChem BioAssay (NCI)
# Compounds without any hit were thinned out: in the full panel of roughly 83,000, 20% have a hit.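 Single-concentration screen, 48 h exposure, 96-well plates. Endpoint: percent growth. Below 10 = active.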 Values without a mark were called inactive. Active and inactive are the calls of the source.
# Assays:
# Assay in all cases: NCI-60 one-dose screen, 48 h (100 = growth as untreated, 0 = no growth, -100 = all killed)
# Settings in all cases: 10 µM unless noted
# SK-MEL-2 melanoma = test system: SK-MEL-2 melanoma
# EKVX NSCLC = test system: EKVX NSCLC
# SN12C renal = test system: SN12C renal
# UO-31 renal = test system: UO-31 renal
# TK-10 renal = test system: TK-10 renal
# ACHN renal = test system: ACHN renal
# CAKI-1 renal = test system: CAKI-1 renal
# A498 renal = test system: A498 renal
# CCRF-CEM leukemia = test system: CCRF-CEM leukemia
# MOLT-4 leukemia = test system: MOLT-4 leukemia
# SR leukemia = test system: SR leukemia
# RPMI-8226 leukemia = test system: RPMI-8226 leukemia
# OVCAR-8 ovarian = test system: OVCAR-8 ovarian
# OVCAR-5 ovarian = test system: OVCAR-5 ovarian
# OVCAR-4 ovarian = test system: OVCAR-4 ovarian
# SK-OV-3 ovarian = test system: SK-OV-3 ovarian
# IGROV1 ovarian = test system: IGROV1 ovarian
# OVCAR-3 ovarian = test system: OVCAR-3 ovarian
# HS 578T breast = test system: HS 578T breast
# NCI/ADR-RES ovarian = test system: NCI/ADR-RES ovarian
SMILES,growth (SK-MEL-2 melanoma),growth (EKVX NSCLC),growth (SN12C renal),growth (UO-31 renal),growth (TK-10 renal),growth (ACHN renal),growth (CAKI-1 renal),growth (A498 renal),growth (CCRF-CEM leukemia),growth (MOLT-4 leukemia),growth (SR leukemia),growth (RPMI-8226 leukemia),growth (OVCAR-8 ovarian),growth (OVCAR-5 ovarian),growth (OVCAR-4 ovarian),growth (SK-OV-3 ovarian),growth (IGROV1 ovarian),growth (OVCAR-3 ovarian),growth (HS 578T breast),growth (NCI/ADR-RES ovarian)
COc1ccc(-c2nc3cc(C)ccc3n2CC(=O)N=Nc2c(O)[nH]c3ccc(OC)cc23)cc1,-14% (active),-25.5% (active),-95.1% (active),-29.4% (active),-3.46% (active),-73.9% (active),-51.3% (active),52.3%,38.5%,-46.2% (active),-21.1% (active),-14.7% (active),-68.8% (active),-48.2% (active),-58.1% (active),-17.7% (active),-17.3% (active),-71.8% (active),-23.4% (active),
O=C(CCN1C(=O)/C(=C/c2ccc(F)cc2)SC1=S)N1CCOCC1,65.9%,87.2%,53%,51.1%,85.6%,63.6%,88.4%,72.5%,66.6%,84%,35%,52.2%,80.9%,79.1%,55.5%,91.5%,85.6%,78.7%,89%,78.2%
Cc1ncsc1-c1ccc(CNC(=O)[C@@H]2C[C@@H](O)CN2C(=O)[C@@H](NC(=O)C2(F)CC2)C(C)(C)C)c(OCCOCCOCCOCCOc2nc(Nc3cc(S(C)(=O)=O)ccc3N[C@@H](c3cccc4c3OC(F)(F)O4)c3ncccc3Cl)nc(N3CCNCC3)n2)c1,112%,80.8%,80.9%,98.5%,109%,98.9%,101%,116%,-9.39% (active),-5.45% (active),26.3%,13.6%,98.4%,99%,91.6%,111%,72.2%,89.1%,,
CC(=O)c1cccc(NC(=O)CCC(=O)NS(=O)(=O)c2ccc(C)cc2)c1,115%,99.5%,111%,92.5%,103%,105%,101%,137%,99%,107%,99.3%,99.8%,106%,110%,118%,99.6%,115%,128%,111%,112%
CN1CCN(/C(=N\c2sc(-c3ccccc3)nc2-c2ccccc2)c2ccccc2)CC1,115%,81.3%,82.7%,82.4%,105%,95.3%,72.7%,122%,57.3%,40.9%,21.1%,34.6%,97.6%,70%,89.4%,105%,82.5%,111%,88.7%,
Nc1nc(C(F)(F)F)cs1,108%,94.5%,111%,93.8%,98.1%,113%,96.7%,114%,109%,112%,101%,115%,105%,113%,108%,101%,107%,108%,109%,
C#C[C@]1(O)CC[C@H]2[C@@H]3CC=C4c5sc(-c6ccc(O)c(O)c6)nc5CC[C@]4(C)[C@H]3CC[C@@]21C,-97.9% (active),-74.4% (active),-89.5% (active),-93.8% (active),-44.9% (active),-88.9% (active),-51.2% (active),-88.5% (active),-27.9% (active),-48% (active),-25.7% (active),-50.4% (active),-77.3% (active),-87% (active),-68.1% (active),-78.2% (active),-67.4% (active),-56.3% (active),-32.6% (active),-27.2% (active)
COc1ccc(/C=C/c2nc3ccccc3c(=O)n2CC(=O)Nc2ccc(OC)cc2)cc1,96%,114%,57.3%,46.9%,48.2%,14%,47.3%,130%,63.6%,78.2%,79.5%,76.4%,59.1%,95.6%,9.1% (active),79.3%,94.2%,62.5%,56.2%,75.7%
O=C(/C=C/c1ccc(-c2ccccc2)cc1)c1nc2ccccc2n1Cc1ccc(F)cc1,56.6%,34.4%,53.9%,47.6%,55.8%,41.3%,49.5%,110%,11.9%,-12.8% (active),1.5% (active),-2.77% (active),46%,43.5%,55.2%,82.2%,55.7%,28.8%,,
COc1ccc([C@H](C)Nc2nc(Cl)nc3ccccc23)cc1,70.2%,19.2%,47.9%,47.1%,66.9%,54.3%,56.4%,108%,34.9%,20.8%,17.9%,23.6%,56.4%,54.7%,62.9%,70.5%,63.2%,78.7%,,
CC(=O)Nc1ccc(C(=O)NC(=S)Nc2ccc(S(N)(=O)=O)cc2)cc1,97.1%,90.1%,91.7%,80.7%,89.1%,102%,87.9%,104%,100%,111%,105%,105%,94.6%,96.5%,84.9%,101%,92.3%,97.7%,94.5%,95.9%
Clc1cccc(N/N=C/c2c[nH]c3ccc(Br)cc23)n1,27.4%,33.9%,-1.39% (active),7.66% (active),63.9%,10.6%,11.7%,79.9%,-14.8% (active),-20.1% (active),-14% (active),1.81% (active),42%,14%,61%,25.3%,-33.2% (active),18.6%,32.9%,
O=C(COc1ccc(NC(=O)Nc2ccc(Cl)c(Cl)c2)cc1)N=Nc1c(O)[nH]c2ccccc12,-41.9% (active),18.6%,-32% (active),87.5%,30.5%,36.9%,15.6%,-53.6% (active),37.3%,1.27% (active),2.4% (active),2.89% (active),-43.2% (active),-8.84% (active),-5.31% (active),-49.9% (active),-49% (active),-78.1% (active),-9.24% (active),
Cc1cc2nc3c4ccccc4n(CCCN(C)C)c3nc2cc1C,-90.1% (active),-41.8% (active),-27.6% (active),2.63% (active),8.05% (active),4.95% (active),3.24% (active),-39.6% (active),0.177% (active),2.75% (active),3.07% (active),-26.1% (active),6.13% (active),9.07% (active),-23.4% (active),8.14% (active),-10.5% (active),-14.2% (active),-10.7% (active),
CN1C(=O)/C(=C/c2ccc(C(=O)Nc3ncc(Cc4ccc(Cl)cc4Cl)s3)cc2)SC1=S,19.7%,63%,36.1%,40.4%,71.4%,31.3%,30.1%,87.6%,40.2%,31.1%,28.8%,36.3%,39.3%,46.3%,53.6%,53.3%,47.2%,12.9%,44.3%,-11.8% (active)
